# Laboratory results as given in PubChem BioAssay (NCATS).
# Results filed as inconclusive are left out. Where a call stands in place of a potency, no number is given. Active and inactive are the calls of the source. The call rests on the fitted dose curve; in most records, active means well fitted inhibition curve with a large enough effect in the signal ratio, with a control signal flat (not every such curve was filed as active); inconclusive means small, poorly fitted or top-dose-only effect, or effect the other way, or a change in a side signal; inactive means flat fitted curve, though single readings scatter; the % refers to the signal ratio.
# Assay: qHTS Assay for Identification of Small Molecule Antagonists for NFkB Signaling Pathway (AID 895)
# Summary of the method: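 Beta-lactamase reporter read-out (460 and 530 nm emission ratio, 405 nm excitation, 2 hrs substrate loading RT) after 5 hr stimulation with 10 pM TNF alpha in compound-treated NFkB-bla ME-180 cells in low-serum medium.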
# Potency means the concentration at half of the fitted maximal effect.
row,Structure (SMILES),Potency
1,CC1(C)CCC2=C(O1)c1ccccc1C(=O)C2=O,8.91 µM (active)
2,CCN(CC)CCOC(=O)c1ccc(N)cc1,inactive
